In article PMC4242493, “Sequence specificity incompletely defines the genome-wide occupancy of Myc”:
Whole data set: some 33,000 sequences, median “normalized occupancy” near 0.075, cut for the highest 2% near 0.095. This excerpt belongs to a sample that is enriched for the highest values.

target: MaxL homodimer (Homo sapiens, UniProt P61244 1-160); test: universal protein-binding microarray (PBM); PBS-based mixture, 10 nM His-tagged protein dimer, 2% milk, 200 ng/uL BSA, 50 ng/uL salmon testes DNA, 0.02% TX-100; detection with Alexa 488 anti-His antibody;; high values mean tight binding; settings: protein: recombinant; tags: C-terminal His-tag (pET21a); chain copies: 2; dsDNA, one strand shown
Procedure, shortened: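 Binding occupancy is a fluorescence intensity normalised to the intensity of the highest-ranked sequence word. Those intensities came from 8-mers on Agilent 4 x 44 K 'all 10-mer' universal arrays incubated with 10 nM His-tagged protein dimer. Bound protein was detected with 10 ng/μL fluorophore-conjugated anti-His antibody before scanning on a GenePix 4400A.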

Sequence of MaxL homodimer (P61244 whole entry): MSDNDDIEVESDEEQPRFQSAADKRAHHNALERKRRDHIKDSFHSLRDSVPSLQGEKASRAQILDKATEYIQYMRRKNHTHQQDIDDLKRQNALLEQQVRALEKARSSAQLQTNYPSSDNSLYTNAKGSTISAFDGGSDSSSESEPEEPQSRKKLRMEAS

Sequence | binding signal
CAACACGA | 0.0817 normalized occupancy
ACGTGCCT | 0.0959 normalized occupancy
GAATGTGA | 0.0817 normalized occupancy
ATCGTTCG | 0.0755 normalized occupancy
CGGACCCC | 0.0732 normalized occupancy
CTACACAC | 0.093 normalized occupancy
GATGACAA | 0.0764 normalized occupancy
ACCCCGTA | 0.0818 normalized occupancy
ACATAGCA | 0.0807 normalized occupancy
ATAGGGAT | 0.0812 normalized occupancy
AACACATT | 0.0903 normalized occupancy
CACGAGAG | 0.0911 normalized occupancy
AAACATGG | 0.0874 normalized occupancy
ACCATGAT | 0.084 normalized occupancy
GCGCACTA | 0.0726 normalized occupancy
AAGGTGCT | 0.0733 normalized occupancy
ATCTGATG | 0.0779 normalized occupancy
CACGCTTC | 0.098 normalized occupancy
CACGCGCG | 0.133 normalized occupancy
TTACTAAA | 0.0728 normalized occupancy
CAAGGGGC | 0.0772 normalized occupancy
ACTGTTTC | 0.0744 normalized occupancy
AATTAGTG | 0.0813 normalized occupancy
GCGTGGGA | 0.125 normalized occupancy
AAACGAAG | 0.0718 normalized occupancy

Sequence | binding signal
GAAATAGC | 0.0789 normalized occupancy
CATGGCAA | 0.0963 normalized occupancy
ACGCGTCA | 0.0796 normalized occupancy
ACAATGCG | 0.0867 normalized occupancy
ACGTGTAT | 0.117 normalized occupancy
AAGCATAG | 0.0734 normalized occupancy
CGACGTCA | 0.0748 normalized occupancy
GCGTGGCC | 0.0977 normalized occupancy
AAAGGACT | 0.076 normalized occupancy
GCATATCC | 0.0834 normalized occupancy
AAAGTGGA | 0.0743 normalized occupancy
TACATCTA | 0.0787 normalized occupancy
ATCATGAT | 0.0928 normalized occupancy
ATGTAGGC | 0.0776 normalized occupancy
ACGGGACA | 0.0774 normalized occupancy
CAAACCGA | 0.0737 normalized occupancy
AAGAACAT | 0.08 normalized occupancy
ACCTCGTA | 0.0827 normalized occupancy
AAGAAGGC | 0.0751 normalized occupancy
AGTCACGC | 0.0989 normalized occupancy
TCAACTAA | 0.0725 normalized occupancy
CATCAAGC | 0.0726 normalized occupancy
GCCTGGCA | 0.0722 normalized occupancy
CCAATGGA | 0.0747 normalized occupancy
AACGTGGT | 0.125 normalized occupancy

Sequence | binding signal
ACGCACTA | 0.0766 normalized occupancy
CACGCCTC | 0.0974 normalized occupancy
AAAGCACT | 0.0757 normalized occupancy
CTTAATCA | 0.073 normalized occupancy
CATGCCGG | 0.0917 normalized occupancy
GCATAGCC | 0.0775 normalized occupancy
CACGCTCG | 0.0939 normalized occupancy
GTCGTGCA | 0.0855 normalized occupancy
ATGAACAA | 0.0807 normalized occupancy
GCGTGCCA | 0.09 normalized occupancy
ACATGCAG | 0.097 normalized occupancy
CACGACAC | 0.0789 normalized occupancy
CCATGTAG | 0.0836 normalized occupancy
AATCACGG | 0.0727 normalized occupancy
CGTTATAA | 0.079 normalized occupancy
AAAACGTG | 0.122 normalized occupancy
GTAGTCCA | 0.0722 normalized occupancy
AACAGGAT | 0.0759 normalized occupancy
CGCGTGTC | 0.115 normalized occupancy
GATGCGGC | 0.0788 normalized occupancy
ACGTGGCC | 0.094 normalized occupancy
TATTCCGA | 0.072 normalized occupancy
AACATTTA | 0.0795 normalized occupancy
AATTAAGC | 0.0756 normalized occupancy
CGCGTGTA | 0.123 normalized occupancy

Sequence | binding signal
GTATGGAA | 0.0836 normalized occupancy
CCTATGCG | 0.0749 normalized occupancy
ATGGCATG | 0.0968 normalized occupancy
ACTTTGAA | 0.0759 normalized occupancy
AAGTGGTG | 0.0758 normalized occupancy
ATGTTGCA | 0.0888 normalized occupancy
ACGTTCGA | 0.0752 normalized occupancy
TACGAGGA | 0.0793 normalized occupancy
CATACGCG | 0.0762 normalized occupancy
CCATGGGG | 0.0949 normalized occupancy
TAGTTGGA | 0.0742 normalized occupancy
ATGCATTA | 0.0869 normalized occupancy
CGCACTGA | 0.0735 normalized occupancy
CGCCAACA | 0.0741 normalized occupancy
ATGTAGTG | 0.0796 normalized occupancy
AATGCGCA | 0.0804 normalized occupancy
GATTGCAC | 0.0761 normalized occupancy
CAAACGTG | 0.103 normalized occupancy
CTTAAGCA | 0.077 normalized occupancy
ACGCGCGT | 0.0896 normalized occupancy
GACGTGCC | 0.0841 normalized occupancy
CGCCACGC | 0.0953 normalized occupancy
TGAGATAA | 0.0797 normalized occupancy
AACGTTTA | 0.0757 normalized occupancy
AATTACGG | 0.0744 normalized occupancy

Sequence | binding signal
AAGTTAGA | 0.0733 normalized occupancy
AACCATGC | 0.106 normalized occupancy
GCATGTCA | 0.0972 normalized occupancy
CAGGCATA | 0.0804 normalized occupancy
ATCGTGAC | 0.0839 normalized occupancy
TACGCTGA | 0.0736 normalized occupancy
CCGCATCC | 0.0787 normalized occupancy
AGGGAGCG | 0.0763 normalized occupancy
CCCACCCA | 0.0925 normalized occupancy
ACCCACCG | 0.0804 normalized occupancy
ACACATGC | 0.137 normalized occupancy
AACATGAC | 0.0831 normalized occupancy
TAGATTGA | 0.0791 normalized occupancy
CCGCACGA | 0.0824 normalized occupancy
CTTCACCA | 0.085 normalized occupancy
GGTTGACA | 0.0758 normalized occupancy
TCATATGA | 0.0914 normalized occupancy
CATGTTTC | 0.0831 normalized occupancy
GCGGGTCA | 0.0811 normalized occupancy
CCCCATGA | 0.0895 normalized occupancy
CGTGGGAA | 0.089 normalized occupancy
CAGAACTA | 0.0728 normalized occupancy
GAACGCGA | 0.0778 normalized occupancy
ACCATGAA | 0.0755 normalized occupancy
ACTCTGAA | 0.0737 normalized occupancy

Sequence | binding signal
GTACGGGA | 0.0747 normalized occupancy
GGTAACCA | 0.0775 normalized occupancy
CACATGTG | 0.216 normalized occupancy
ACGCCACA | 0.0778 normalized occupancy
GGACCGAC | 0.0727 normalized occupancy
AACGTGCG | 0.108 normalized occupancy
ACGCACCT | 0.0799 normalized occupancy
AACATCGC | 0.0768 normalized occupancy
AATGGGGG | 0.0803 normalized occupancy
ATGTGCAA | 0.0875 normalized occupancy
GCATATGC | 0.0998 normalized occupancy
AACATGTA | 0.0923 normalized occupancy
TAGTTTGA | 0.0723 normalized occupancy
GACCTTGA | 0.0732 normalized occupancy
ACCGTACA | 0.0768 normalized occupancy
AAACATAC | 0.0888 normalized occupancy
GTTAGAAA | 0.0757 normalized occupancy
ACATGATA | 0.0928 normalized occupancy
CTTATAGA | 0.0769 normalized occupancy
CTTATTAC | 0.0796 normalized occupancy
GTTAGACA | 0.0808 normalized occupancy
GCGTGTCC | 0.0957 normalized occupancy
CCTCAACC | 0.0752 normalized occupancy
GATTTAGA | 0.0724 normalized occupancy
ACTCATAC | 0.074 normalized occupancy

Sequence | binding signal
CGACGCGA | 0.0735 normalized occupancy
GATGTGCC | 0.0796 normalized occupancy
GCGTGGCA | 0.121 normalized occupancy
AATGCGTC | 0.0736 normalized occupancy
AAATGCTA | 0.0773 normalized occupancy
GACGACGA | 0.0747 normalized occupancy
ATTCCATC | 0.0772 normalized occupancy
CCGTGACA | 0.0807 normalized occupancy
CCAGGTCG | 0.0731 normalized occupancy
ACATGTAT | 0.102 normalized occupancy
CCTCATGC | 0.109 normalized occupancy
AGCGCATG | 0.109 normalized occupancy
AGCGTGTG | 0.0954 normalized occupancy
AATAGTGC | 0.0733 normalized occupancy
ACTATAAC | 0.0847 normalized occupancy
ACATGCAC | 0.0954 normalized occupancy
GCGTGCAA | 0.0963 normalized occupancy
AAAACGAT | 0.0742 normalized occupancy
ACAACGTG | 0.149 normalized occupancy
CCGTGTCG | 0.075 normalized occupancy
GACATGCC | 0.0968 normalized occupancy
AGACAGAA | 0.0751 normalized occupancy
CTGCCTAA | 0.075 normalized occupancy
AGGAGATG | 0.0762 normalized occupancy
ACATGAAT | 0.0965 normalized occupancy

Sequence | binding signal
AATGCGCC | 0.0731 normalized occupancy
CACGAGCC | 0.0812 normalized occupancy
CTCTCGAA | 0.0729 normalized occupancy
ACGGATGC | 0.0722 normalized occupancy
ACTCGTGA | 0.0957 normalized occupancy
ACACGAGA | 0.0977 normalized occupancy
GGAAGAGA | 0.0767 normalized occupancy
ACCCACGG | 0.0796 normalized occupancy
CCACGCAG | 0.0904 normalized occupancy
GGCATGCC | 0.0932 normalized occupancy
CTCAACAA | 0.0728 normalized occupancy
GACATGAC | 0.0811 normalized occupancy
ATGTGTGC | 0.0957 normalized occupancy
GACACCCA | 0.0749 normalized occupancy
GTGGAATA | 0.0822 normalized occupancy
AGCGTGAG | 0.091 normalized occupancy
ACCATTAG | 0.0781 normalized occupancy
AAGTGATG | 0.0756 normalized occupancy
CACGTGAA | 0.231 normalized occupancy
AACAGCAC | 0.0765 normalized occupancy
AGCATGGA | 0.1 normalized occupancy
AGACCATC | 0.0766 normalized occupancy
CACGTGCC | 0.521 normalized occupancy
CCATGCGC | 0.121 normalized occupancy
CCCATGCA | 0.0973 normalized occupancy

Sequence | binding signal
CAATGCGC | 0.0788 normalized occupancy
AGACCCTC | 0.0752 normalized occupancy
GTCAGAGA | 0.073 normalized occupancy
CCATATGC | 0.1 normalized occupancy
CACATTGG | 0.0977 normalized occupancy
CCAATTGG | 0.0757 normalized occupancy
ATTATGAC | 0.0798 normalized occupancy
CTTGAGTC | 0.0726 normalized occupancy
ATGCGTCC | 0.0782 normalized occupancy
ACGTGATA | 0.11 normalized occupancy
ATGTGTCA | 0.101 normalized occupancy
ACCCCATA | 0.0838 normalized occupancy
ACATGGCT | 0.0932 normalized occupancy
AGTACACA | 0.0858 normalized occupancy
CATCTCTA | 0.0817 normalized occupancy
CACATTGA | 0.0932 normalized occupancy
CAGGCTGA | 0.0746 normalized occupancy
GTATTGAC | 0.0759 normalized occupancy
CAGGTGGG | 0.101 normalized occupancy
